Results filed as inconclusive are left out. Active and inactive are the calls of the source. Rule for the calls, unless noted: active = hit-call score of the fitted dose curve at least 0.9, where 1 is the maximum; inconclusive = response in the unintended direction; inactive = score below 0.9.

Assay [1] has as its target human Caspase 2 (CASP2), CASP2 (gene 835) (UniProt P42575). Nature of the assay: NVS_ENZ_hCASP2: NovaScreen (NVS) Enzymatic Assay for human Caspase 2 (CASP2) (AID 2283135). In a few lines: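 Single-point duplicate testing at 25 uM preceded concentration series topping at 50 uM. Activity of the recombinant E. coli-derived protease was followed by fluorescent substrate cleavage 1 h post-dosing, relative to DMSO.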

Assay [2] addresses human Fibroblast Growth Factor Receptor 1 (FGFR1), FGFR1 (gene 2260) (UniProt P11362). Nature of the assay: NVS_ENZ_hFGFR1: NovaScreen (NVS) Enzymatic Assay for human Fibroblast Growth Factor Receptor 1 (FGFR1) (AID 2283159).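 For AC50: hits lower the signal so potencies describe inhibitors of the kinase.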 In a few lines: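 Cell-free recombinant kinase with fluorescent substrate, product separated by electrophoretic mobility shift; read 1 hour after dosing, loss of signal relative to DMSO. Initial screen in duplicate at 25 uM, actives followed in concentration series.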

For assay [3], the target named is human Protein Tyrosine Phosphatase Receptor Type C (PTPRC), PTPRC (gene 5788) (UniProt P08575). The experiment in a line: NVS_ENZ_hPTPRC: NovaScreen (NVS) Enzymatic Assay for human Protein Tyrosine Phosphatase Receptor Type C (PTPRC) (AID 2283212). The method in brief:
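Absorbance-based phosphatase activity of human PTPRC protein extracted from yeast was measured 1 h post-dosing. Compounds first tested at 25 uM in duplicate, then those passing threshold in singleton concentration series to 50 uM.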

Assay [4] concerns the target rat Corticotropin Releasing Factor Receptor (CRF), Crhr1 (gene 58959) (UniProt P35353). The experiment in a line: NVS_GPCR_rCRF: NovaScreen (NVS) G Protein-Coupled Receptor Assay for rat Corticotropin Releasing Factor Receptor (CRF) (AID 2283300). In a few lines:
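Single-concentration (25 uM, duplicate) radioligand binding on rat cortical membrane preparations, counted by scintillation after 2 h. Activity scored as signal loss relative to DMSO negative control.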

Assay [5] addresses Voltage-dependent N-type calcium channel subunit alpha-1B (Rattus norvegicus) (UniProt Q02294). Nature of the assay: NVS_IC_rCaChN: NovaScreen (NVS) Ion Channel Assay for rat Calcium Channel, Type N (CaChN) (AID 2283317).
The target of assay [6] is human AMP-activated Protein Kinase, alpha 1 (AMPKa1), PRKAA1 (gene 5562) (UniProt Q13131). Nature of the assay: NVS_ENZ_hAMPKa1: NovaScreen (NVS) Enzymatic Assay for human AMP-activated Protein Kinase, alpha 1 (AMPKa1) (AID 2283130). In a few lines: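 Compounds were screened in duplicate at 25 uM, and those reaching ~30% inhibition were titrated up to 50 uM. The enzyme was recombinant human AMPKα1, and kinase turnover was read by fluorescence/mobility shift 1 h post-dosing as loss of signal versus DMSO.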

The target of assay [7] is human Aurora Kinase A - serine/threonine-protein Kinase 6 (AurA), AURKA (gene 6790) (UniProt O14965). The experiment in a line: NVS_ENZ_hAurA: NovaScreen (NVS) Enzymatic Assay for human Aurora Kinase A - serine/threonine-protein Kinase 6 (AurA) (AID 2283142). In a few lines:
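Recombinant human AurA activity read by fluorescence after mobility-shift separation of product from substrate; 1 hour incubation. Chemicals first run in duplicate at 25 uM, then concentration series to 50 uM if over threshold; fitted relative to DMSO.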

The target in assay [8] is human Epidermal Growth Factor Receptor (EGFR), EGFR (gene 1956) (UniProt P00533). Nature of the assay: NVS_ENZ_hEGFR: NovaScreen (NVS) Enzymatic Assay for human Epidermal Growth Factor Receptor (EGFR) (AID 2283151). In a few lines: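 Cell-free kinase assay, fluorescence plus electrophoretic mobility shift separating substrate and product, read 1 hour after dosing; loss of signal vs DMSO. Duplicate screen at 25 uM, then concentration-response to 50 uM.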

Assay [9] concerns the target human NIMA (Never In Mitosis Gene A)-Related Kinase 2 (NEK2), NEK2 (gene 4751) (UniProt P51955). Nature of the assay: NVS_ENZ_hNEK2: NovaScreen (NVS) Enzymatic Assay for human NIMA (Never In Mitosis Gene A)-Related Kinase 2 (NEK2) (AID 2283188). In a few lines:
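Compounds were first screened in duplicate at 25 uM, with actives followed up in concentration series. Recombinant NEK2 activity, cell-free, was read 1 h after dosing by fluorescence intensity after mobility-shift separation. Signal loss was scored against DMSO.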

The target of assay [10] is human p21 Activated Kinase 4 (PAK4), PAK4 (gene 10298) (UniProt O96013). The experiment in a line: NVS_ENZ_hPAK4: NovaScreen (NVS) Enzymatic Assay for human p21 Activated Kinase 4 (PAK4) (AID 2283189). The method in brief: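 Extracted PAK4 enzyme activity read by fluorescence with mobility-shift separation 1 h after chemical addition. Duplicate single-concentration screen at 25 uM, DMSO as negative control.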

Assay [11] has as its target human Raf-1 Proto-Oncogene, serine/threonine Kinase (RAF1), RAF1 (gene 5894) (UniProt P04049). Nature of the assay: NVS_ENZ_hRAF1: NovaScreen (NVS) Enzymatic Assay for human Raf-1 Proto-Oncogene, serine/threonine Kinase (RAF1) (AID 2283216). The method in brief:
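Single-point screening at 25 uM (duplicate), followed by singleton concentration-response to 50 uM maximum for chemicals exceeding threshold. Enzyme activity from fluorescent substrate-product mobility-shift separation after 1 h, relative to DMSO.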

Assay [12] concerns the target human MET Proto-Oncogene, Receptor Tyrosine Kinase (MET), MET (gene 4233) (UniProt P08581). The experiment in a line: NVS_ENZ_hMet: NovaScreen (NVS) Enzymatic Assay for human MET Proto-Oncogene, Receptor Tyrosine Kinase (MET) (AID 2283180). In a few lines:
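Hits from a 25 uM duplicate screen were retested in concentration series up to 50 uM. Enzyme activity was measured by fluorescence after electrophoretic separation of product from substrate, 1 h after compound addition, relative to DMSO.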

Assay [13] has as its target human Tyrosine Protein Kinase Receptor Tie-2 (Tie2), TEK (gene 7010) (UniProt Q02763). The experiment in a line: NVS_ENZ_hTie2: NovaScreen (NVS) Enzymatic Assay for human Tyrosine Protein Kinase Receptor Tie-2 (Tie2) (AID 2283225). The method in brief:
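Substrate and product were separated by mobility shift and detected by fluorescence after a 1-hour reaction with recombinant Tie2. Chemicals passing a 25 uM single-point screen were titrated to a maximum of 50 uM. Results were normalized to DMSO baseline.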

Assay [14] concerns the target rat Monoamine Oxidase, MAO-B, Central (MAOBC), Maob (gene 25750) (UniProt P19643). Nature of the assay: NVS_ENZ_rMAOBC: NovaScreen (NVS) Enzymatic Assay for rat Monoamine Oxidase, MAO-B, Central (MAOBC) (AID 2283238). In a few lines:
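Cell-free radiometric assay, rat brain lysate. Read-out: scintillation counts, 1.17 h post-dosing. Screen 25 uM in duplicate; actives (e.g. ≥30% inhibition) then singleton concentration-response, max 50 uM. Activity loss fitted relative to DMSO.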

Assay [15] can be described thus: ATG_M_32_XSP2: Attagene TRANS-FACTORIAL Multi-Species (XSP2) HepG2 Assay for M19 Transcription Factor (Internal Marker) (AID 2283826). In a few lines: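 Read-out: reporter mRNA quantified by RT-PCR, FAM labeling, HpaI digestion and capillary electrophoresis, 24 h after dosing transfected HepG2 cells. Medium carried 3 nM 6-alpha-fluorotestosterone plus 1.5 nM norgestrel; gain of signal fitted against DMSO.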

Assay [16] is described as follows: CCTE_Harrill_HTTr_Apoptosis_PRF_DMEM_12hr: (Pilot) CCTE's 12-hour Apoptosis Assessment for the High-Throughput Transcriptomics (HTTr) Platform, in MCF-7 cells cultured in phenol red-free DMEM + 10% charcoal-stripped fetal bovine serum, Harrill Lab (AID 2283985; active = hit-call score of the fitted dose curve at least 0.9, where 1 is the maximum; inactive = score below 0.9). In a few lines:
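Caspase-3/7 activity by CellEvent Green high content imaging after 12 h compound exposure (eight concentrations) in MCF-7 grown in phenol red-free DMEM plus 10% charcoal-stripped serum; DMSO as baseline.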

The target in the next assay is PPP2CA (gene 5515) (UniProt P67775). Nature of the assay: NVS_ENZ_hPPP2CA: NovaScreen (NVS) Enzymatic Assay for human Protein Phosphatase 2 Aatalytic subunit Alpha (PPP2CA) (AID 2283199). In a few lines: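 Cell-free phosphatase activity: fluorescent substrate turnover by recombinant human enzyme, resolved by mobility shift at 1.33 h. Compounds passing the 25 uM duplicate primary screen were rerun in singleton series with a 50 uM top concentration.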

In assay [17] the target is human Protein Tyrosine Phosphatase Non-receptor Type 2 (PTPN2), PTPN2 (gene 5771) (UniProt P17706). Nature of the assay: NVS_ENZ_hPTPN2: NovaScreen (NVS) Enzymatic Assay for human Protein Tyrosine Phosphatase Non-receptor Type 2 (PTPN2) (AID 2283207). The method in brief: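 Activity measured as fluorescence after mobility-shift separation of substrate and product, 1 h after compound. Duplicate single-point 25 uM primary testing, concentration series for actives; inhibition scored as signal loss relative to DMSO baseline.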

Assay [18] relates to guinea pig Atrionatriuretic Peptide Receptor A (ANPA), gene 100135578. The experiment in a line: NVS_GPCR_gANPA: NovaScreen (NVS) G Protein-Coupled Receptor Assay for guinea pig Atrionatriuretic Peptide Receptor A (ANPA) (AID 2283291). The method in brief:
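Displacement of specific radioligand from guinea pig cerebellum membranes was read by scintillation after 1 h. A duplicate single-point screen at 25 uM was followed by a concentration series up to 50 uM, analysed relative to DMSO.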

The target of assay [19] is bovine Gamma-Aminobutyric Acid Type A Receptor BDZ, alpha 1 site (GABARa1), GABRA1 (gene 780973) (UniProt P08219). The experiment in a line: NVS_LGIC_bGABARa1: NovaScreen (NVS) Ligand-Gated Ion Channel Assay for bovine Gamma-Aminobutyric Acid Type A Receptor BDZ, alpha 1 site (GABARa1) (AID 2283321). The method in brief: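 Bovine cortex membrane preparation, benzodiazepine site on GABA-A alpha1; specific radioligand displacement read after 0.75 h by filtration and scintillation. Screen at 25 uM, then singleton titrations up to 50 uM; DMSO baseline.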

human Raf-1 Proto-Oncogene, serine/threonine Kinase (RAF1), RAF1 (gene 5894), sequence (P04049 whole entry, looked up): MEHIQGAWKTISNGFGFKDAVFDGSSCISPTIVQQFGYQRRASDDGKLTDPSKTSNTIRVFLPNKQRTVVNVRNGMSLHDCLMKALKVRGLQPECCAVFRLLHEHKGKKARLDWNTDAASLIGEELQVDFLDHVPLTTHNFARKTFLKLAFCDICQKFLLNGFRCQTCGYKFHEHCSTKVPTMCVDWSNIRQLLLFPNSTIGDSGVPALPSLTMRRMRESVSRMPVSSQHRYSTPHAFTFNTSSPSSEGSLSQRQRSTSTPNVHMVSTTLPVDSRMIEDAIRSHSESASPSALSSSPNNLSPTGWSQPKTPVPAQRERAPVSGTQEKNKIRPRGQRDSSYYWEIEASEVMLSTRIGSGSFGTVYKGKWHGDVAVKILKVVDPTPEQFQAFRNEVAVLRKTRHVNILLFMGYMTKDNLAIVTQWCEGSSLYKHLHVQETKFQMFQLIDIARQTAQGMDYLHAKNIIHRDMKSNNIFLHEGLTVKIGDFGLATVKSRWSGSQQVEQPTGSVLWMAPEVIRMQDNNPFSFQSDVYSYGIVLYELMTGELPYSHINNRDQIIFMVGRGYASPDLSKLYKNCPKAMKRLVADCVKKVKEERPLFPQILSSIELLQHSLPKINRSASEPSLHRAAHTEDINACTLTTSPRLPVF
human Aurora Kinase A - serine/threonine-protein Kinase 6 (AurA), AURKA (gene 6790), sequence (O14965 whole entry, looked up): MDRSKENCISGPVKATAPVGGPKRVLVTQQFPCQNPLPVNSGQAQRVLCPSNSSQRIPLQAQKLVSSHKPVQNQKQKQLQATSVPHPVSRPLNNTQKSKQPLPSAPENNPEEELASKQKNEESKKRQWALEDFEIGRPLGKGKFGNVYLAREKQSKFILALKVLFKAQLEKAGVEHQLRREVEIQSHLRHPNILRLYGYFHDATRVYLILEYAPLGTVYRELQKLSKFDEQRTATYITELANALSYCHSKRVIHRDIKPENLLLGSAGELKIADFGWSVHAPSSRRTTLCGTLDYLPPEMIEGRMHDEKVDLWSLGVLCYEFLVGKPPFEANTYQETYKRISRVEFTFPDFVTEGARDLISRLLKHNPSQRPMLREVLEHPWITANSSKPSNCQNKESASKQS
human AMP-activated Protein Kinase, alpha 1 (AMPKa1), PRKAA1 (gene 5562), sequence (Q13131 whole entry, looked up): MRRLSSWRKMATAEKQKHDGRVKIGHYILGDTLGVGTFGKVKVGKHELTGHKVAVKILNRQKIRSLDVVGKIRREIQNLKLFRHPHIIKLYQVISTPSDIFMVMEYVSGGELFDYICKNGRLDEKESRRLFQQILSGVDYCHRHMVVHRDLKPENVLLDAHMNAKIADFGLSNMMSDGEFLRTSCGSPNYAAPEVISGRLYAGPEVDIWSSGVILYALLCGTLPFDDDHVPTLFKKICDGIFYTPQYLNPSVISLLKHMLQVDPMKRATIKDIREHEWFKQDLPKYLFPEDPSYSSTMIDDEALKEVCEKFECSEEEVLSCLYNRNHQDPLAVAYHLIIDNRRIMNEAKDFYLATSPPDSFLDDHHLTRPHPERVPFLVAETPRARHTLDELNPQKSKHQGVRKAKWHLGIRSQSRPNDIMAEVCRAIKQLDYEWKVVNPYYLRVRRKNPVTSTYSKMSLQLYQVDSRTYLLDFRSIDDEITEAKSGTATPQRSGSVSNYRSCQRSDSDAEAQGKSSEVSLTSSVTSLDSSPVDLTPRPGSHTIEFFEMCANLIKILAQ
human Epidermal Growth Factor Receptor (EGFR), EGFR (gene 1956), sequence (P00533 whole entry, looked up): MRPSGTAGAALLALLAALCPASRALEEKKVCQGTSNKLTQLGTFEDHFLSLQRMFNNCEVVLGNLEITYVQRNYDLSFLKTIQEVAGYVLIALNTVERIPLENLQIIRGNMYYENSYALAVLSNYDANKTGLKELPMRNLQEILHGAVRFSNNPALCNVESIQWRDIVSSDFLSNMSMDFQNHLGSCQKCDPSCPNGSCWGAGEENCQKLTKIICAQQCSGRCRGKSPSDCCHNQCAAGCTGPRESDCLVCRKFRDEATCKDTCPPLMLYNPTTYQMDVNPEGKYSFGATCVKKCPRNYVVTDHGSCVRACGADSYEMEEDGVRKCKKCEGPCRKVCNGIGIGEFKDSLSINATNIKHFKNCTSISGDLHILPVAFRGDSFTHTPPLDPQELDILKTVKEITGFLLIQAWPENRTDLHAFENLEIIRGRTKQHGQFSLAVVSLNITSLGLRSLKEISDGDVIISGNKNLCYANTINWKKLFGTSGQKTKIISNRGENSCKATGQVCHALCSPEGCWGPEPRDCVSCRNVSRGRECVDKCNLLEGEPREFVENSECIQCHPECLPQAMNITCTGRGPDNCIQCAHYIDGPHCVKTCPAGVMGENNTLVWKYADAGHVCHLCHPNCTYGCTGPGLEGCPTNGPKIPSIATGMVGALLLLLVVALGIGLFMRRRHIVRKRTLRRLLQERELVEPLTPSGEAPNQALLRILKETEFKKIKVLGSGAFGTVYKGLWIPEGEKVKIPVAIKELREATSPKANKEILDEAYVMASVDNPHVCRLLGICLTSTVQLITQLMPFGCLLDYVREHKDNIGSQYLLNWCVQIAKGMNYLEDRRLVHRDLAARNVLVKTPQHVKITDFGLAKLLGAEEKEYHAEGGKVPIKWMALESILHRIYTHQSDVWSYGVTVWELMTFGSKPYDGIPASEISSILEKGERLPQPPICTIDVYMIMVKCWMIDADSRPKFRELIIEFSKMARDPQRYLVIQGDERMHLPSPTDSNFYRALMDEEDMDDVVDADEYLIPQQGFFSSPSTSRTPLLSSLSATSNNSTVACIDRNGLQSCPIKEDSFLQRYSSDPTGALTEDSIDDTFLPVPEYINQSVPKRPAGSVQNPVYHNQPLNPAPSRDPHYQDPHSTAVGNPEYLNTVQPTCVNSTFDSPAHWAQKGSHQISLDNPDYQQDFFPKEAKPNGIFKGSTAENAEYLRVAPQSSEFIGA
human p21 Activated Kinase 4 (PAK4), PAK4 (gene 10298), sequence (O96013 whole entry, looked up): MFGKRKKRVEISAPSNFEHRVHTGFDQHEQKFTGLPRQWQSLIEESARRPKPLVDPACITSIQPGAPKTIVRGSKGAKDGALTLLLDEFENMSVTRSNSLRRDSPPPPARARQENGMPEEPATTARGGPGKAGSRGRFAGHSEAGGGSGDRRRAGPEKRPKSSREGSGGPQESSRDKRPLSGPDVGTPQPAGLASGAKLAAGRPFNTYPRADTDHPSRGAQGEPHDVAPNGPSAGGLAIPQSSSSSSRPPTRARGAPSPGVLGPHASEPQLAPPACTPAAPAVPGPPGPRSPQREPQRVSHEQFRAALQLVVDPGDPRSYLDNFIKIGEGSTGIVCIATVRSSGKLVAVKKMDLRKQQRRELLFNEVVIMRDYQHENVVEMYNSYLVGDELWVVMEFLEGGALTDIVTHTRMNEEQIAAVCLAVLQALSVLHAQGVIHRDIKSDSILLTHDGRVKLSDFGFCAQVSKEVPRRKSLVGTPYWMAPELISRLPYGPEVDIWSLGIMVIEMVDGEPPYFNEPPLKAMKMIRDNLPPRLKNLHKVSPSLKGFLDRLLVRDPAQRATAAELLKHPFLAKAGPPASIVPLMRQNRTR
human NIMA (Never In Mitosis Gene A)-Related Kinase 2 (NEK2), NEK2 (gene 4751), sequence (P51955 whole entry, looked up): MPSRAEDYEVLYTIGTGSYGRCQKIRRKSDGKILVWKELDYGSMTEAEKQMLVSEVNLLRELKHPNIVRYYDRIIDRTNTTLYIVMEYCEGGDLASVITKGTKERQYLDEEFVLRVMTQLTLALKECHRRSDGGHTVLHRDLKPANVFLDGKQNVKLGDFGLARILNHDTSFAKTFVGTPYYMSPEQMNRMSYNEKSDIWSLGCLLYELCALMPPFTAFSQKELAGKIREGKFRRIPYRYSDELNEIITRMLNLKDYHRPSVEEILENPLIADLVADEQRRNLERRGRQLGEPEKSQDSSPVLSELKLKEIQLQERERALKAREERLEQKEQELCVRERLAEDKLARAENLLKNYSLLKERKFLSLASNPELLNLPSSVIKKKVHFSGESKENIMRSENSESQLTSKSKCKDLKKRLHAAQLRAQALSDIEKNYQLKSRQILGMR
rat Corticotropin Releasing Factor Receptor (CRF), Crhr1 (gene 58959), sequence (P35353 whole entry, looked up): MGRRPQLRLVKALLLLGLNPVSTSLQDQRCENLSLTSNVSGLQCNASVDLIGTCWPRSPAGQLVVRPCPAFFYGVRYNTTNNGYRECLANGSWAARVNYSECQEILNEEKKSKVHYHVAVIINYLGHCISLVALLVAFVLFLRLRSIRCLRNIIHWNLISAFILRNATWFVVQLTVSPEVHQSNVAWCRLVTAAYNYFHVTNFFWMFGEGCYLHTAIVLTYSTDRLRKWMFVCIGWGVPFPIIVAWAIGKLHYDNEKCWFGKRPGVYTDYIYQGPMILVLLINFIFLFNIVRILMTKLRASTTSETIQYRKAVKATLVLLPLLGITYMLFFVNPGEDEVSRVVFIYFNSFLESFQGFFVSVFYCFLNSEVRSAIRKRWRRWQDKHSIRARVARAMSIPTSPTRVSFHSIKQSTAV
human Protein Tyrosine Phosphatase Non-receptor Type 2 (PTPN2), PTPN2 (gene 5771), sequence (P17706 whole entry, looked up): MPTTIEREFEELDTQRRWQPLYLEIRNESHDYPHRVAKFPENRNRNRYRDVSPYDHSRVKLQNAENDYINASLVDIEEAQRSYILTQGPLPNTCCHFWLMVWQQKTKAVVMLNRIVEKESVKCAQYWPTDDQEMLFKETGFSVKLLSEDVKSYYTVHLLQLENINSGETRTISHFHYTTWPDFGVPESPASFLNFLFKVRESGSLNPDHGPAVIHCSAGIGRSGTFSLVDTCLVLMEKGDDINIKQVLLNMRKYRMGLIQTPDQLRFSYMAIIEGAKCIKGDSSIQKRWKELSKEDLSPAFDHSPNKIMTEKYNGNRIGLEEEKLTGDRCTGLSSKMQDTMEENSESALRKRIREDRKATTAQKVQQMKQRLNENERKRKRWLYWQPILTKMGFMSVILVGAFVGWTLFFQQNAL
PPP2CA (gene 5515), sequence (P67775 whole entry, looked up): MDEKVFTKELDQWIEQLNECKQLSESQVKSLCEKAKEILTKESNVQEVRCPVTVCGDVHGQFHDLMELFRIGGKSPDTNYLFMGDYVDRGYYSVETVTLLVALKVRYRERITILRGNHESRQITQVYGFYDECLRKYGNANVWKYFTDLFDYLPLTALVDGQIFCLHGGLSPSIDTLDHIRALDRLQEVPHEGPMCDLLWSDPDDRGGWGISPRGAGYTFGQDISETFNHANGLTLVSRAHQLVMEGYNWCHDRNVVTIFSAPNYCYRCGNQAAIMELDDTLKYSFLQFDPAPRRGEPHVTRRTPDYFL

Regarding `Cc1oc(-c2ccccc2)nc1CCOc1cccc2c1ccn2CCC(=O)O`, the call in assay [1], in assay [2], in assay [4] and in [5] was inactive. In assay [3], the AC50 was 5.98 µM (active).

For the compound `CN1C(=O)N(c2ccccc2Br)Cc2cnc(Nc3ccc4c(c3)OCC(CO)O4)nc21` (centres undefined), the call in assay [6] was inactive. In addition, the AC50 is 5.65 µM (active) in assay [7]; 0.00229 µM (active) in [8]; 0.0059 µM (active) in [2]; 0.00229 µM (active) in [9]; 8.54 µM (active) in assay [10]; 0.00359 µM (active) in assay [11].

On to `O=C(Oc1ccccc1)c1cccc(C(=O)Oc2ccccc2)c1`, for which the call in [6], in [7], in assay [8], in [12] and in assay [10] was inactive.

For the compound `N[C@@H](Cc1cc(I)c(Oc2ccc(O)c(I)c2)c(I)c1)C(=O)O`, the result in assay [6], in assay [10], in [11], in [13], in assay [14] and in assay [15] was inactive. Besides, the result in assay [16] was inactive. For the same compound, the AC50 in assay [7] is 4.51 µM (active).

`O=C(OCCCCCOC(=O)c1ccccc1)c1ccccc1`: the call (in [6]; in assay [7]; in assay [8]; in [10]; in the assay with PPP2CA (gene 5515); in assay [17]) was inactive. Moreover, the outcome in assay [11] and in assay [4] was inactive.

Take `CC(C)(C)c1ccccc1`: the outcome in [6], in assay [10] and in assay [18] was inactive.

Turning to `C/C=C/C=C/C(=O)O`, in [6], the compound was called inactive. In addition, in [19], the AC50 was 20.9 µM (active).

For `O=C(O)Cc1cc(I)c(Oc2ccc(O)c(I)c2)c(I)c1`, the result in [6], in [8], in assay [9], in [11] and in assay [15] was inactive. The AC50 in assay [7] is 1.37 µM (active).

Values taken from PubChem BioAssay (EPA / NIEHS).
